In PubChem BioAssay (EPA / NIEHS) one finds outcome and AC50 data, which are given here for 40 compounds.

Activity calls are given as the source filed them. The calls were made as follows: active = hit-call score of the fitted dose curve at least 0.9, where 1 is the maximum; inactive = score below 0.9.

This assay can be described thus: CCTE_Padilla_ZF_Score.Edema: CCTE's 144 Hour Post-fertilization zebrafish Assay Score for Edema Malformation, Padilla Lab (AID 2284406). The protocol: CCTE_Padilla_ZF_Phenotype_Score is a whole embryo, multiplexed assay using zebrafish ova exposed for 144 hours post fertilization on a 96-well plate.CCTE_Padilla_ZF_Score.Edema is one of one assay component(s) measured or calculated from the CCTE_Padilla_ZF_Phenotype_Score assay. It is designed to make measurements of zebrafish development as detected with brightfield microscopy of developing zebrafish embryos.Data from the assay component CCTE_Padilla_ZF_Score.Edema was analyzed into 1 assay endpoints. This assay endpoint, CCTE_Padilla_ZF_Score.Edema, was analyzed in the positive analysis fitting direction relative to DMSO as the negative control and baseline of activity. Using a type of viability reporter, gain-of-signal activity can be used to understand changes in developmentals as they relate to the whole embryo. To generalize the intended target to other relatable targets, this assay endpoint is annotated to the zebrafish development intended target family, where the subfamily is embryonic edema.
Zebrafish husbandry: Wild type adult zebrafish (Danio rerio; undefined outbred stock obtained from Aquatic Research Organisms, Hampton, NH, 03842) were housed in an AAALAC-approved animal facility at 28C with a 14:10 h light: dark cycle (lights on at 08:30 h). Adult fish (2-3 females per male; density = 15-20 adults per tank) were kept in one of several 9-liter (L) flow-through colony tanks (Aquaneering Inc., San Diego, CA). All adults in a colony tank were placed in a 2 L (static) breeding tank (Aquatic Habitats, Apopka, FL) one hour prior to light onset. Typically, adults from two to three colony tanks were mated on the same day. Two hours after light onset the adults were returned to the colony tank. All embryos were gathered from each breeder tank, pooled, and placed in a 28C water bath for 2 h, followed by two washes with 0.06% bleach (v/v) in 10% Hanks' Balanced Salt Solution (13.7 mM NaCl 0.54 mM KCl, 25 uM Na2HPO4, 130 uM CaCl2 100 um MgSO4 and 420 um NaHCO3,), hereafter referred to as Hanks' solution, for 5 min in order to remove any residual bacteria or fungi. Immediately following washing, the embryos were examined, and healthy embryos were separated from dead or unfertilized eggs and moved into fresh Hanks'. Chemical exposures: Zebrafish embryos were exposed in 96-well plates. Between 6- and 8-hours post fertilization (hpf), healthy embryos (with chorions) were transferred, one embryo per well, into 96 well (0.5 mL) microtiter plates (Cell Culture-Treated, Flat-Bottom Microplate 96 well [Corning Costar, Kennebunk, ME; Cat 09-761-145]) filled with 200 uL of Hanks' solution. A random number generator was used to assign the order in which the rows of embryos were plated in 96 well plates each week. After plating, the embryos were dosed with 0.8 uL of the chemical dosing solution then immediately sealed with AlumaSeal II (Excel Scientific Inc, Victorville, CA) to prevent volatilization of the chemicals, and then placed in a leakproof secondary container. These containers were placed in an incubator maintained on a 14:10 h light: dark cycle at 26C for rearing. On 5 dpf, live larvae were gently moved out of the plate with test chemicals and into a new 96 well mesh plate (Millipore Corp., Bedford, MA) with just the Hanks' solution. Once within the mesh well plate, the animals were rinsed with 400 uL of fresh Hanks' three times, and then the plates were covered with a non-adhesive material (Microseal A, BioRad, Hercules, CA), plate lid added, and then plate sides wrapped in Parafilm (PM992, Bermis Company, Neenah, WI), and returned to the incubator. This rinse on 5 dpf was conducted to lessen the possible exposure of the human assessors to the chemicals during detailed examination of each larva at 6 dpf.Larval assessments: On 6 dpf between 8 and 10 AM, two individual assessors, blinded to the chemical treatments, independently examined each larva for mortality, hatching status, and malformations using an Olympus SZH10 stereo microscope. […]
As to `O=C(O)C(F)(F)C(F)(F)OC(F)(F)F`, the compound was called inactive. On to `OCCCC(F)(F)C(F)(F)C(F)(F)C(F)(F)C(F)(F)C(F)(F)C(F)(F)F`, for which the AC50 – broadly, the concentration at which the activity in the assay is half-maximal – is 36.4 µM (active). For `C=C(C)C(=O)OCC(F)(F)C(F)(F)C(F)(F)C(F)(F)C(F)(F)C(F)(F)C(F)(F)F`, the call was inactive.

As for `O=C(O)C(F)(F)C(F)(F)C(F)(F)C(F)(F)C(F)(F)C(F)(F)C(F)(F)C(F)(F)C(F)(F)C(F)(F)C(F)(F)C(F)(F)F`, the call was inactive.

Turning to `O=S(=O)(OCCOC(F)(F)F)C(F)(F)F`, the compound was classed as inactive. In the case of `O=C(O)C=C(C(F)(F)F)C(F)(F)F`, the compound was classed as inactive. With `FC(F)(F)C(F)(F)C(F)(F)C(F)(F)C(F)(F)C(F)(F)C(F)(F)I`, the AC50 was 10.2 µM (active). `FC(F)(F)C(F)(F)C(F)(F)N(C(F)(F)C(F)(F)C(F)(F)F)C(F)(F)C(F)(F)C(F)(F)F`: the outcome was inactive.

On to `O=C(O)C(F)(OC(F)(F)C(F)(OC(F)(F)C(F)(OC(F)(F)C(F)(F)C(F)(F)F)C(F)(F)F)C(F)(F)F)C(F)(F)F` (stereo not given), for which the call was inactive. As to `OCC(F)(F)C(F)(F)C(F)(F)C(F)(F)C(F)(F)C(F)F`, the result was inactive. Regarding `CCO[Si](CCC(F)(F)C(F)(F)C(F)(F)C(F)(F)C(F)(F)C(F)(F)F)(OCC)OCC`, the call was inactive. Turning to `OCC(F)(F)C(F)(F)C(F)(F)F`, the compound was called inactive. Consider `O=C(Cl)C(F)(F)C(F)(F)C(F)(F)C(F)(F)C(F)(F)C(F)(F)C(F)(F)C(F)(F)F`, for which the concentration at half-maximal activity (AC50) is 10 µM (active). `O=C(O)C(F)(F)C(F)(F)C(F)(F)C(F)(F)C(F)(F)C(F)(F)C(F)(F)C(F)(F)C(F)(F)C(F)(F)C(F)(F)C(F)(F)C(F)(F)F`: the call was inactive. With `O=C(O)C(F)(F)C(F)(F)C(F)F`, the result was inactive. With `CCCCCCCCC(F)(F)C(F)(F)C(F)(F)C(F)(F)C(F)(F)C(F)(F)F`, the compound was called inactive. Same read-out and setting: as for `O=C(O)C(F)(F)C(F)(F)C(F)(F)C(F)(F)F`, the entry is “inactive”. In the case of `FC(F)(F)C(F)(F)CNCC(F)(F)C(F)(F)F`, the call was inactive. Turning to `C=C(C)C(=O)OCCC(F)(F)C(F)(F)C(F)(F)C(F)(F)C(F)(C(F)(F)F)C(F)(F)F`, the result was inactive. As for `O=C(O)C(F)(OC(F)(F)C(F)(OC(F)(F)C(F)(F)C(F)(F)F)C(F)(F)F)C(F)(F)F` (stereo not given), the result was inactive. As to `C=CC(=O)OCC(F)(F)C(F)(F)C(F)(F)C(F)(F)C(F)(F)C(F)(F)C(F)(F)F`, the outcome was inactive. For the compound `O=C(O)C(F)(F)C(F)(F)C(F)(F)F`, the result was inactive. In the case of `O=C(O)C(F)(F)C(F)(F)F`, the compound was called inactive.

On to `O=S(=O)(O)C(F)(F)C(F)(F)C(F)(F)C(F)(F)C(F)(F)C(F)(F)C(F)(F)F`, for which the half-maximal activity concentration (AC50) is 25.8 µM (active). `O=C(CC(=O)C(F)(F)C(F)(F)F)C(F)(F)F`: the compound was called inactive.

For the compound `NC(=O)C(F)(F)C(F)(F)C(F)(F)C(F)(F)F`, the compound was classed as inactive. Turning to `FC(F)(I)C(F)(F)C(F)(F)C(F)(F)I`, the AC50 was 24.3 µM (active).

Regarding `FC(F)(F)C(F)(F)C(F)(F)C(F)(F)C(F)(F)C(F)(F)C(F)(F)C(F)(F)F`, the compound was called inactive. For `O=C(O)C(F)(F)C(F)(F)C(F)(F)C(F)(F)C(F)(F)C(F)(F)C(F)(F)C(F)(F)Cl`, the AC50 is 36.6 µM (active). Take `C=C(C)C(=O)OCC(F)(F)C(F)(F)C(F)(F)F`: the compound was classed as inactive.

In the case of `OCC(F)(F)C(F)(F)C(F)(F)C(F)(F)C(F)(F)C(F)(F)F`, the concentration at half-maximal activity (AC50) was 84.7 µM (active).

For the compound `FC(F)(Br)C(F)(F)C(F)(F)C(F)(F)C(F)(F)C(F)(F)Br`, the outcome was inactive. With `C=CC(=O)OCC(F)(F)C(F)(F)C(F)(F)C(F)(F)COC(=O)C=C`, the AC50 was 4.88 µM (active). For `FC(F)(F)C(F)(F)C(F)(F)C(F)(F)C(F)(F)C(F)(F)CC1CO1` (stereo not given), the result was inactive. For the compound `FC(F)(F)C(F)(F)C(F)(F)C(F)(F)C(F)(F)C(F)(F)C(F)(F)C(F)(F)CCS`, the outcome was inactive. Turning to `OCC(F)(F)C(F)(F)C(F)(F)C(F)F`, the result was inactive.

For `O=S(=O)(OCC(F)F)C(F)(F)F`, the compound was classed as inactive. As for `OCCCC(F)(F)C(F)(F)C(F)(F)F`, the result was inactive. Consider `N=C(N)C(F)(F)C(F)(F)C(F)(F)C(F)(F)C(F)(F)C(F)(F)C(F)(F)F`, for which the call was inactive. Still for that read-out and setting: as for `FC(F)(F)C(F)(F)C(F)(F)C(F)(F)C(F)(F)C(F)(F)C(F)(F)Br`, the entry is “inactive”.
